# Results taken from the supplement of paper PMC3334620.
# Over roughly 33,000 sequences, “E-score (-0.5 to 0.5)” has its median near -0.054; the highest 2% begin near 0.35. The full list was thinned out, with the highest values kept by preference.
# Molecular target: T1, Stb5 (UniProt P38699)
# T1 sequence: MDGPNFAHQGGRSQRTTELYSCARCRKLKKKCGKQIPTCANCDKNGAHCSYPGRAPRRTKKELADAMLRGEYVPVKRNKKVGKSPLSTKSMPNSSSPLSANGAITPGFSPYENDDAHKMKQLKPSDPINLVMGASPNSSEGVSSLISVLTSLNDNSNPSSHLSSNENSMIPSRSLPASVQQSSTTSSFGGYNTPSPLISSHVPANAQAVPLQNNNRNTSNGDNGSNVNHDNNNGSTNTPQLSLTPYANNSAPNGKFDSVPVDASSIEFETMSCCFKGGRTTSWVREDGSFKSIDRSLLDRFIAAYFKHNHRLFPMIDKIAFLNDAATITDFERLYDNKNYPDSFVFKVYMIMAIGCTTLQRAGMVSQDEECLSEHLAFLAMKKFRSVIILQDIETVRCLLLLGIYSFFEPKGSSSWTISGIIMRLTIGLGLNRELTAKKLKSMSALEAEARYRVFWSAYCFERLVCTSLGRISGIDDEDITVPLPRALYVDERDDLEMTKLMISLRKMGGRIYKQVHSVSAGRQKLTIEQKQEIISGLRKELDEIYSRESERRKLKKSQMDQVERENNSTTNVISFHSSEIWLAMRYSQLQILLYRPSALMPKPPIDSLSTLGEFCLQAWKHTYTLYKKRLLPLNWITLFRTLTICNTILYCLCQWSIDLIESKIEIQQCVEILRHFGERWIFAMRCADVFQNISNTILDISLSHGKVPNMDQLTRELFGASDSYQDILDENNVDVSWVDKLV
# Assay: PBM E-score (8-mer binding enrichment) (E-score (-0.5 to 0.5)); higher = stronger / more preferred TF binding
# Conditions: protein concentration: 200 nM; construct: GST-full length
# Method: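 Universal 'all 10-mer' protein binding microarrays (Agilent AMADID 015681) probed with GST-tagged S. cerevisiae TFs (full-length or DBD) made by in vitro transcription/translation (PURExpress), about 100-200 nM. Bound TF was detected with fluorescent anti-GST. Each ungapped 8-mer (which stands for itself and its reverse complement) is scored by the PBM enrichment score (E-score), a modified Wilcoxon-Mann-Whitney statistic from -0.5 to +0.5, computed with the Universal PBM Analysis Suite. Scale: above 0.35 generally sequence-specific binding.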
row,Sequence,PBM E-score
1,CGGAAGTC,0.204
2,AGACCGAT,0.272
3,CGGGCGGA,0.359
4,CGGCGGCA,0.411
5,ATAAAGCG,0.236
6,ATAGTACG,-0.0437
7,CCAGAAGC,0.0499
8,CGACGGAG,0.339
9,CTAAAGGA,0.0339
10,GAGCGGAA,0.308
11,AGGTAGTA,0.0131
12,CGGTATAG,0.179
13,CCGCGGCA,0.367
14,GGACCGCA,0.188
15,TCGACAAA,-0.183
16,AATGCCAT,-0.0216
17,ACTGGGGG,-0.28
18,AACCGCCG,0.362
19,CCCGCTAA,0.261
20,ATAACTCG,0.0637
21,ACCGCGGT,0.39
22,CGGGCTCC,0.0609
23,CCCAGGAA,-0.286
24,ATACCGAG,0.224
25,CGGTTGTA,0.309
26,GAACAGCC,-0.134

row,Sequence,PBM E-score
1,GTTCATCA,-0.136
2,AGGTGGTA,0.165
3,CTAATCAC,0.189
4,CGGCTTCA,0.259
5,GACCGCCC,0.322
6,ACACCGAC,0.466
7,AGACACCC,-0.231
8,CCGCCCGC,0.362
9,TGGCGCCA,0.0517
10,AGGTGCGA,0.0754
11,CGGCCATA,0.376
12,GTCGGTGA,0.374
13,ATACACCA,-0.0712
14,GCGGCTAC,0.192
15,AGGGGTTC,-0.15
16,AATCGGTA,0.262
17,AAGCGGAG,0.252
18,CGAGGCTA,-0.0771
19,CGGATATA,0.443
20,CACCGAAA,0.305
21,GATCGGGC,0.301
22,CGGCTCTA,0.391
23,CTTCCCGC,0.129
24,GAGTCGGA,0.307
25,CCCCCCGC,0.068
26,AAAGTACG,0.00248

row,Sequence,PBM E-score
1,CCCGGTGC,0.315
2,CTCCAGCC,-0.15
3,ATATACCG,0.34
4,GCGCCTCC,-0.0611
5,GCTCCGGA,0.368
6,ACGTCGGA,0.264
7,ACGCCTCT,-0.306
8,CCCCGATA,0.339
9,AACCCCAT,0.156
10,GAACCGAC,0.225
11,AGCGGAAT,0.228
12,CCGCCGTA,0.381
13,AGGACCAA,-0.115
14,AGAAAGAC,-0.0525
15,AGTTCGGA,0.208
16,AAGCCCTT,-0.131
17,ATGCGTTG,-0.0346
18,CGACACCA,0.0464
19,CGGAGTCA,0.391
20,ACCGACGG,0.42
21,CAAGTACA,-0.12
22,GGCGGACA,0.357
23,CTTTTTGA,-0.162
24,ACCCTTTG,0.0498
25,ACTCCGTC,0.367
26,ATCTCCGG,0.423

row,Sequence,PBM E-score
1,AAATCCCA,-0.156
2,TACTAGCA,-0.277
3,TCAGTGAA,-0.111
4,ACAGTAAT,-0.154
5,GGACCGCC,0.288
6,ACGTCCGC,0.367
7,GCCTCACA,-0.212
8,CGGGTTAC,0.0485
9,AAAAGCCC,0.324
10,GATCTAAC,-0.143
11,ATAATCCA,-0.0209
12,GAGACCGA,0.257
13,ATTGCCGA,0.318
14,CCGACAAA,0.353
15,ACGCCGCG,0.361
16,CTCAATCA,-0.00421
17,AGGCGGAG,0.356
18,ACGGGCAT,0.363
19,ACCGCCTG,0.25
20,CTAAGGCA,-0.101
21,CTCCGAGC,0.102
22,AATATTAA,0.0579
23,AGGTCCGC,0.425
24,CTAAGCCC,0.324
25,CGGTTTAA,0.155
26,CGTGTACA,-0.00441

row,Sequence,PBM E-score
1,GGGAAATA,0.134
2,CTAAGAAC,0.00444
3,ACCAGGCA,-0.187
4,AATATATT,0.208
5,ACGGTACT,0.389
6,GGGCTAAC,-0.0393
7,AATTCCGA,0.265
8,AATCCGAC,0.257
9,CATTGAGC,-0.032
10,ACGGGGCA,0.159
11,CTACATGC,-0.179
12,CACCGATC,0.359
13,ATAGACAA,-0.202
14,ATGTGGGC,0.089
15,CGCGGTCA,0.21
16,CGGAAGTA,0.352
17,AGTGTTTA,-0.0504
18,CCCCGACC,0.355
19,AGCCTGCC,-0.229
20,ACAGACCC,-0.00703
21,CGCATTGC,-0.0359
22,ACTCGGCA,0.00054
23,ACAGGTCA,-0.136
24,ACGGTCAG,-0.0787
25,TACGGTGA,0.16
26,ACAAAGCA,-0.0624

row,Sequence,PBM E-score
1,CGGACCAA,0.376
2,AGCTCCCG,-0.0713
3,AGACCCAG,-0.291
4,CGGCAATC,0.185
5,CGGCGGTA,0.451
6,CCTATAAG,-0.0382
7,CGCCGATC,0.363
8,ACCCCAGC,-0.0864
9,CACCGCAA,0.368
10,AACCGGTC,0.272
11,CCCCGTGA,0.146
12,TAAGCCCA,0.0396
13,ATCGGCAG,0.219
14,CCGGTGTC,0.408
15,ATATATCA,0.0402
16,CTTGTGGC,-0.163
17,CGGTCCTC,0.16
18,CACCGGTG,0.408
19,CTTCCCTA,-0.161
20,CTAATGCC,0.285
21,AAACCGGC,0.268
22,CCCGCGGC,0.333
23,AGGGCCGC,0.36
24,GATAACGA,-0.102
25,ACCAAAAG,-0.113
26,CGACCCGC,0.198

row,Sequence,PBM E-score
1,AATGCCGT,0.425
2,AACTCTAG,-0.33
3,AAGATCGG,0.352
4,CCTTGGTA,0.0875
5,AGGCCCTA,-0.0592
6,CGCCGGAC,0.396
7,AACACCCT,-0.128
8,CCGCCCGG,0.344
9,CATCCCGG,0.134
10,ATCCGACC,0.262
11,CCCCGCGG,0.349
12,ATACATGG,-0.155
13,ACGGCGTA,0.0801
14,ATCCCCGG,0.379
15,CTCGGTCC,0.242
16,TGACCTAA,-0.117
17,ACCGGGTC,0.19
18,AGCGGCTG,0.0872
19,AGGAATAT,-0.0199
20,AAAGATCG,-0.0774
